Measured values published in PubChem BioAssay (NCATS).
Inconclusive results are not listed. Calls of active or inactive are those of the source. Calls come from the whole dose curve; as a rule, active = well fitted cell-killing curve with a large enough effect; inconclusive = small, poorly fitted or top-dose-only effect, or effect the other way; inactive = flat fitted curve, though single readings scatter.

What was measured:
Test in all cases: Primary qHTS to identify gynecologic anti-cancer compounds using libraries of approved drugs and bioactive compounds (AID 1345084); note: nearly all actives have a fitted effect of over 55% in size
C33A = conditions: Gynecologic cancer cell panel viability, ATPlite luminescence, 48 h; series mostly up to 57.5 µM
In short: (§1)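 Luminescence from the ATPlite ATP-monitoring reagent indicates viable cell number; lower signal means cytotoxicity. Cells received compound 16 h after seeding and were exposed for 48 h across five concentrations.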

CAOV3 = conditions: Gynecologic cancer cell panel viability, ATPlite luminescence, 48 h; series mostly up to 57.5 µM
In short: as §1

CASKI = conditions: Gynecologic cancer cell panel viability, ATPlite luminescence, 48 h; series mostly up to 57.5 µM
In short: as §1

Es-2 = conditions: Gynecologic cancer cell panel viability, ATPlite luminescence, 48 h; series mostly up to 57.5 µM
In short: as §1

HeLa = conditions: Gynecologic cancer cell panel viability, ATPlite luminescence, 48 h; series mostly up to 57.5 µM
In short: as §1

Hek293T = conditions: Gynecologic cancer cell panel viability, ATPlite luminescence, 48 h, control line for the selectivity index; series mostly up to 57.5 µM
In short: as §1
% is set by controls: 0 for no effect and ±100 for the full control effect.

OCC1OC(Oc2cc(O)c3c(c2)OC(c2ccc(O)cc2)C(O)C3)C(O)C1O (stereo unspecified)
inactive: Potency (C33A) | Potency (CAOV3) | Potency (CASKI) | Potency (Es-2) | Potency (HeLa) | Potency (Hek293T)

C[C@@H]1O[C@@H](O[C@H]2[C@H](OC(=O)[C@]34CCC(C)(C)C[C@H]3C3=CCC5[C@@]6(C)C[C@H](O)[C@H](O[C@@H]7O[C@H](CO)[C@@H](O[C@@H]8O[C@H](CO)[C@@H](O)[C@H](O)[C@H]8O)[C@H](O)[C@H]7O)[C@@](C)(CO)C6[C@H](O)C[C@@]5(C)[C@]3(C)C[C@H]4O)OC[C@H](O)[C@@H]2O)[C@H](O)[C@H](O)[C@H]1O[C@@H]1OC[C@@H](O)[C@H](O[C@@H]2OC[C@](O)(CO)[C@H]2O)[C@H]1O (stereo partly specified)
inactive: activity change, negative = cytotoxicity (C33A) 12.9% [at 6.55 µM] | activity change, negative = cytotoxicity (CAOV3) 18.5% [at 6.55 µM] | activity change, negative = cytotoxicity (CASKI) 12.9% [at 6.55 µM] | activity change, negative = cytotoxicity (Es-2) 5.24% [at 6.55 µM] | activity change, negative = cytotoxicity (HeLa) 5.03% [at 6.55 µM] | activity change, negative = cytotoxicity (Hek293T) 1.73% [at 6.55 µM]

CC1CCC2C(C)(C)C(O)CCC2(C)C12Cc1c(O)cc3c(c1O2)CN(C(CCC(N)=O)C(=O)O)C3=O (stereo unspecified)
inactive: Potency (C33A) | Potency (CAOV3) | Potency (CASKI) | Potency (Es-2) | Potency (HeLa) | Potency (Hek293T)

COc1ccc(/C=C/C(=O)O[C@H]2[C@@H]3C=CO[C@@H](O[C@@H]4O[C@H](CO)[C@@H](O)[C@H](O)[C@H]4O)[C@@H]3[C@@]3(CO)O[C@@H]23)cc1O
inactive: Potency (C33A) | Potency (CAOV3) | Potency (CASKI) | Potency (Es-2) | Potency (HeLa) | Potency (Hek293T)

CC(C)N(C[C@H]1O[C@@H](n2cnc3c(N)ncnc32)[C@H](O)[C@@H]1O)C1CC(CCc2nc3ccc(C(C)(C)C)cc3[nH]2)C1 (stereo partly specified)
inactive: Potency (C33A) | Potency (CAOV3) | Potency (CASKI) | Potency (Es-2) | Potency (HeLa) | Potency (Hek293T)

C[C@@H]1O[C@@H](O[C@H]2[C@H](OC(=O)C34CCC(C)(C)CC3C3=CCC5C6(C)CC(O)C(O[C@@H]7O[C@H](CO)[C@@H](O)[C@H](O)[C@H]7O)C(C)(C(=O)O)C6CCC5(C)C3(CO)CC4)O[C@H](C)[C@H](O)[C@@H]2O)[C@H](O)[C@H](O)[C@H]1O[C@@H]1OC[C@@H](O)[C@H](O)[C@H]1O (stereo partly specified)
inactive: activity change, negative = cytotoxicity (C33A) 7.58% [at 11.6 µM] | activity change, negative = cytotoxicity (CAOV3) 18.2% [at 11.6 µM] | activity change, negative = cytotoxicity (CASKI) 8.6% [at 11.6 µM] | activity change, negative = cytotoxicity (Es-2) 0.101% [at 11.6 µM] | activity change, negative = cytotoxicity (HeLa) 10.9% [at 11.6 µM] | activity change, negative = cytotoxicity (Hek293T) 7.78% [at 11.6 µM]

C[C@@H]1CCC2C(C)(C)[C@H](O)CC[C@]2(C)[C@@]12Cc1c(O)cc3c(c1O2)CN(CCO)C3=O (stereo partly specified)
inactive: Potency (C33A) | Potency (CAOV3) | Potency (CASKI) | Potency (Es-2) | Potency (HeLa) | Potency (Hek293T)

CC(C)C(=O)O[C@@H]1[C@@H](O)[C@@H](O[C@H]2O[C@H](CO)[C@@H](O)[C@H](O)[C@H]2O)O[C@H](CO)[C@H]1O
inactive: Potency (C33A) | Potency (CAOV3) | Potency (CASKI) | Potency (Es-2) | Potency (HeLa) | Potency (Hek293T)

CC(C)c1cc2c(c(O)c1O[C@@H]1O[C@H](CO)[C@@H](O)[C@H](O)[C@H]1O)CC1(O)CCC(O)C(C)(C)C1CC2 (stereo partly specified)
inactive: Potency (C33A) | Potency (CAOV3) | Potency (CASKI) | Potency (Es-2) | Potency (HeLa) | Potency (Hek293T)

CC(=O)O[C@H]1[C@H](C)[C@@H](O)[C@H]2[C@@H]1C=C(C(=O)O)[C@H]1C[C@@H]3[C@H]([C@H]21)[C@H]1C(=O)O[C@@H]2CC[C@@]3(C)O[C@]1(O)[C@@H]2C
inactive: Potency (C33A) | Potency (CAOV3) | Potency (CASKI) | Potency (Es-2) | Potency (HeLa) | Potency (Hek293T)

Cn1c(=O)c2nc(/C=C/c3cccc(Cl)c3)n(C)c2n(C)c1=O
inactive: Potency (C33A) | Potency (CAOV3) | Potency (CASKI) | Potency (Es-2) | Potency (HeLa) | Potency (Hek293T)

NC(=O)c1cccc(-c2cc(O)cc(OC(=O)NC3CCCCC3)c2)c1
inactive: Potency (C33A) | Potency (CAOV3) | Potency (CASKI) | Potency (Es-2) | Potency (HeLa) | Potency (Hek293T)

CC1(C)C(O)CCC2(C)C1C(O)C=C1COC(=O)C12O (stereo unspecified)
inactive: Potency (C33A) | Potency (CAOV3) | Potency (CASKI) | Potency (Es-2) | Potency (HeLa) | Potency (Hek293T)

C=C1[C@@H]2[C@H]3OC(=O)C(=C)[C@@H]3CC[C@@](C)(O)[C@@H]2C[C@@H]1O[C@@H]1O[C@H](CO)[C@@H](O)[C@H](O)[C@H]1O
inactive: Potency (C33A) | Potency (CAOV3) | Potency (CASKI) | Potency (Es-2) | Potency (HeLa) | Potency (Hek293T)

CC1=CC(=O)OC(C)(CC(C)(O)C(=O)O)C1 (stereo unspecified)
inactive: Potency (C33A) | Potency (CAOV3) | Potency (CASKI) | Potency (Es-2) | Potency (HeLa) | Potency (Hek293T)

C[C@@H]1O[C@@H](O[C@H]2[C@H](OC(=O)[C@]34CCC(C)(C)C[C@H]3C3=CCC5[C@@]6(C)C[C@H](O)[C@H](O[C@@H]7O[C@H](CO[C@@H]8OC[C@H](O)[C@H](O)[C@H]8O)[C@@H](O)[C@H](O)[C@H]7O)C(C)(C)C6CC[C@@]5(C)[C@]3(C)C[C@H]4O)OC[C@@H](O)[C@@H]2O)[C@H](O)[C@H](O[C@@H]2OC[C@](O)(CO)[C@H]2O)[C@H]1O[C@@H]1OC[C@H](O)[C@H](O[C@@H]2OC[C@@H](O)[C@H](O)[C@H]2O)[C@H]1O (stereo partly specified)
inactive: activity change, negative = cytotoxicity (C33A) -0.101% [at 6.55 µM] | activity change, negative = cytotoxicity (CAOV3) 12.2% [at 6.55 µM] | activity change, negative = cytotoxicity (CASKI) 2.2% [at 6.55 µM] | activity change, negative = cytotoxicity (Es-2) -0.0559% [at 6.55 µM] | activity change, negative = cytotoxicity (HeLa) 19.1% [at 6.55 µM] | activity change, negative = cytotoxicity (Hek293T) 7.42% [at 6.55 µM]
